Results reported in PubChem BioAssay (Tox21).
Inconclusive results are not listed. A call without a number means that no potency is given here. The source made the active and inactive calls. The call rests on the fitted dose curve; in most records, active means well fitted inhibition curve with a large enough effect in the repeat runs; inconclusive means weak or mixed curves; inactive means flat fitted curve, though single readings scatter.

These compounds were tested against Voltage-gated inwardly rectifying potassium channel KCNH2 (Homo sapiens) (UniProt Q12809) (assay: Human Ether-a-go-go-Related Gene (hERG) channel small molecule antagonists: fluorescence cell-based qHTS assay (AID 1671200; further: nearly all actives have a fitted effect of over 50% in size;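 on activity change, negative = inhibition: hERG-expressing U2OS cells given a thallium stimulus after FluxOR II dye loading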)). Conditions: hERG-U2OS cells, FluxOR thallium flux fluorescence; series mostly up to 76.8 µM.
Chain of Voltage-gated inwardly rectifying potassium channel KCNH2 (Homo sapiens) (Q12809 whole entry, looked up): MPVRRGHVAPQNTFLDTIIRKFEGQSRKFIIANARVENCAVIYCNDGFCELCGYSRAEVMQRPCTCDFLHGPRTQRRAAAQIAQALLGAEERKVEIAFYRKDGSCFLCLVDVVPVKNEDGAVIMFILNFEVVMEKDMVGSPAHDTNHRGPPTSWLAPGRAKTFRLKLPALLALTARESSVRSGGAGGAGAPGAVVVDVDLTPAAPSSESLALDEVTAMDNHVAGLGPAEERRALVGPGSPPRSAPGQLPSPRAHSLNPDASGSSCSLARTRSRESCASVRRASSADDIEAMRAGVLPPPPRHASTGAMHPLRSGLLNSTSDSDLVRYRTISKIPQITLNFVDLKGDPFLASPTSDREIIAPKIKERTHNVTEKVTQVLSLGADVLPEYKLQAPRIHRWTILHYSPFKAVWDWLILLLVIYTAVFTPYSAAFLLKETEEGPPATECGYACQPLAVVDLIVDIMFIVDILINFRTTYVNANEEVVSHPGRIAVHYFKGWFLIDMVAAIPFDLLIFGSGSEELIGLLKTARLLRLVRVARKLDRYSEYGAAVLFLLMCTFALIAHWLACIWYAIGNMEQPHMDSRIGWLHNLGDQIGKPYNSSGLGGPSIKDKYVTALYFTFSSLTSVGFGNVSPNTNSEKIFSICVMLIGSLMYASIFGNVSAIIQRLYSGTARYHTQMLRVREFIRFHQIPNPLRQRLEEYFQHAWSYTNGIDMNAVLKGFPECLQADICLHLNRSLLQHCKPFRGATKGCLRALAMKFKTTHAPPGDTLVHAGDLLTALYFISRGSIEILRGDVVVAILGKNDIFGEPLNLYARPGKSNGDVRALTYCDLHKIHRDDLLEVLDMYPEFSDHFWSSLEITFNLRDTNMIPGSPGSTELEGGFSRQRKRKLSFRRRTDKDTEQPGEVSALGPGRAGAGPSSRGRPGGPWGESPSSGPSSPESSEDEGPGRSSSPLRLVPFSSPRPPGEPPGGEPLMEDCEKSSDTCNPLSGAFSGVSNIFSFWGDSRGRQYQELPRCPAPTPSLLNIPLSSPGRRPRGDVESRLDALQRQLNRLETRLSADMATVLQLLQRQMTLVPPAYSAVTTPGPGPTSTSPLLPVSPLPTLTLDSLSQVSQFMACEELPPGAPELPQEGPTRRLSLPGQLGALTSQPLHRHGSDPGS
Procedure, shortened: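 In this thallium-flux screen, overnight-cultured U2OS cells bearing the channel are dye-loaded in darkness for an hour, rested 10 min at room temperature, and then monitored kinetically at 480/540 nm for two minutes post-stimulus.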
Potency means the concentration at half of the fitted maximal effect.

Row | Structure (SMILES) | Potency | activity change, negative = inhibition
1 | CCCCC(=O)O[C@]1(C(=O)CO)[C@H](C)C[C@H]2[C@@H]3CCC4=CC(=O)C=C[C@]4(C)[C@@]3(F)[C@@H](O)C[C@@]21C | inactive | 
2 | CCCCNCCCC | inactive | 
3 | O=C1CCC(C2CCCCC2)CC1 | inactive | 
4 | CCCCNc1cc(C(=O)O)cc(S(N)(=O)=O)c1Oc1ccccc1 | inactive | 
5 | Cc1nnc(SCC2=C(C(=O)O)N3C(=O)[C@@H](NC(=O)Cn4cnnn4)[C@H]3SC2)s1 | inactive | 
6 | CC(C)C[C@H](NC(=O)OCC1c2ccccc2-c2ccccc21)C(=O)O | inactive | 
7 | CC(=O)N[C@@H](CC(C)C)C(=O)O | inactive | 
8 | ClC(Cl)Cl | inactive | 
9 | FC(F)(F)c1ccccc1 | inactive | 
10 | Nc1cccc(S(=O)(=O)O)c1 | inactive | 
11 | CCC(=O)O[C@]1(C(=O)SCF)[C@H](C)C[C@H]2[C@@H]3C[C@H](F)C4=CC(=O)C=C[C@]4(C)[C@@]3(F)[C@@H](O)C[C@@]21C | inactive | 
12 | O=C1C=CC(=O)O1 | inactive | 
13 | C[C@]12CCC(=O)C=C1CC[C@@H]1[C@@H]2CC[C@@]2(C)[C@H]1CC[C@]2(O)C(=O)CO | inactive | 
14 | CCCCCCCCCC#N | inactive | 
15 | CC/C=C\CCOC(=O)C(C)C | inactive | 
16 | CCOc1ccccc1N | 21.7 µM (active) | 
17 | C=CCc1cc(OC)c(O)c(C(=O)NCCO)c1 | inactive | 
18 | CC(C)CCCCCCc1ccc(OCCOCCO)cc1 | inactive | 
19 | CCCS(=O)c1ccc2nc(NC(=O)OC)[nH]c2c1 (stereo not drawn) | inactive | 

Row | Structure (SMILES) | Potency | activity change, negative = inhibition
20 | O=C1CCCCC1C1CCCCC1 (stereo not drawn) | inactive | 
21 | COc1ccc(Nc2ccc(OC)cc2)cc1 | inactive | 
22 | CCCNC(C)(C)COC(=O)c1ccccc1 | inactive | 
23 | CCOC(=O)c1cc(=O)c2c(OCC(COc3cccc4oc(C(=O)OCC)cc(=O)c34)OC(=O)[C@@H](N)CCCCN)cccc2o1 | inactive | 
24 | CC/C=C\CCOC(=O)CCCCC | inactive | 
25 | Cc1c(N)cccc1N | inactive | 
26 | CCCOCCC | inactive | 
27 | CC[C@H]1CC[C@H](NCc2cc3c(cc2OC)[C@H]2C[C@H]2C(=O)N3C)[C@H](c2ccccc2)N1 | inactive | 
28 | CC(C)NCC(O)COc1ccc(CCOCC2CC2)cc1 (stereo not drawn) | inactive | 
29 | CC1=C(CC(=O)O)c2cc(F)ccc2/C1=C\c1ccc(S(C)(=O)=O)cc1 | inactive | 
30 | CCOC(=O)C(Br)c1ccccc1 (stereo not drawn) | inactive | 
31 | O=Cc1ccc(O)c(O)c1O | inactive | 
32 | C1CCOC1 | inactive | 
33 | CCCCN1C[C@H](O)[C@@H](O)[C@H](O)[C@H]1CO | inactive | 
34 | CC(CNC1CCCCC1)OC(=O)c1ccccc1 (stereo not drawn) | inactive | 
35 | NC(Cc1ccc(F)cc1)C(=O)O (stereo not drawn) |  | 3.14% [at 6.97 µM] (inactive)
36 | CC(C)C(=O)OC/C=C/c1ccccc1 | inactive | 
37 | C=O | inactive | 
38 | CC(C)(C)c1cccc(O)c1 | inactive | 
